A short description of experiment [1]: qHTS assay to identify small molecule agonists of the hypoxia (HIF-1) signaling pathway - cell viability counter screen (AID 1224844; calls by dose curve; also: nearly all actives have a fitted effect of over 50% in size; also: potency is read from the fitted curve at half-maximal effect). The method, boiled down:
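Cytotoxicity was measured in parallel with the HRE-driven beta-lactamase readout: after 17 hrs of compound exposure at 37C, HRE-bla ME-180 cells received CellTiter-Glo and luminescence was recorded 30 min later.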

Experiment [2] can be described thus: qHTS assay to identify small molecule agonists of H2AX (AID 1224845; active = well fitted activation curve with a large enough effect in the signal ratio in the repeat runs, not every such curve was filed as active; the % refers to the signal ratio). An outline of the steps:
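Wild-type CHO-K1 cells, plated overnight, exposed 3hr at 37C to 15 concentrations (0.76% DMSO final). Lysed, then HTRF anti-pH2AX (S139) cryptate and anti-H2AX-d2 antibodies, 24 hr room temperature; 665/620 nm emission read.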

Experiment [3] can be described thus: qHTS assay to identify small molecule agonists of the hypoxia (HIF-1) signaling pathway (AID 1224846; active = well fitted activation curve with a large enough effect in the signal ratio in the repeat runs, not every such curve was filed as active; the % refers to the signal ratio). The method, boiled down: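 Compounds from the Tox21 10K library, dissolved in DMSO, are tested for induction of a hypoxia response element–controlled beta-lactamase reporter in ME-180 cells. Exposure lasts 17 hrs at 37C after a 5 hr settling period, followed by CCF4-AM FRET substrate.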

A short description of experiment [4]: qHTS assay to identify small molecule agonists of H2AX - cell viability counter screen (AID 1224847; calls by dose curve; also: top concentration of the series differs between compounds; nearly all actives have a fitted effect of over 30% in size). The method, boiled down: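 CHO-K1 cells plated overnight at 37C, then exposed 3 h at 37C to compounds at 15 concentrations (0.76% DMSO final). Viability by CellTiter-Glo luminescence after 30 min at room temperature.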
Experiment [5] in a line: qHTS assay to identify small molecule antagonists of the estrogen related receptor (ERR) signaling pathway from Tox21 library (AID 1224848). Also: nearly all actives have a fitted effect of over 50% in size. Also: potency is read from the fitted curve at half-maximal effect. The method, boiled down: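 Compounds dissolved in DMSO are pin-transferred onto ERR reporter cells (2,000 per well) that have settled for 6 h at 37 C. Plates then incubate 18 h at 37 C before ONE-Glo luciferase reagent and a luminescence read 30 min later.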

The nature of experiment [6]: qHTS RealTime-Glo MT Cell Viability Assay in HepG2 cells - 24 hour (AID 1224867). Also: nearly all actives have a fitted effect of over 50% in size. An outline of the steps:
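Cells + NanoLuc/prosubstrate dispensed (600 cells/well) → 5 h at 37 C/5% CO2 → compounds in DMSO transferred → 40 h incubation at 37 C, luminescence read at 0, 8, 16, 24, 32, 40 h.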

The nature of experiment [7]: A CellTox Green Cytotoxicity Assay to monitor cytotoxicity in HEK293 cells - 0 hour (AID 1224869). Also: nearly all actives have a fitted effect of over 50% in size. Also: potency is read from the fitted curve at half-maximal effect. An outline of the steps: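 Cells (HEK293, 600/well) and dye reagent are dispensed together. After 5 h at 37 C, 23 nL compound is pinned in. Plates stay at 37 C for 40 h with fluorescence read at 0h, 8h, 16h, 24h, 32h and 40h.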
A short description of experiment [8]: qHTS RealTime-Glo MT Cell Viability Assay in HepG2 cells - 40 hour (AID 1224870). Also: nearly all actives have a fitted effect of over 50% in size. An outline of the steps:
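HepG2 cells (600/well) mixed with RealTime-Glo MT reagent, settled 5 h at 37 C/5% CO2 before compound addition. Nonlytic NanoLuc luminescence from viable-cell prosubstrate reduction read repeatedly during 40 h treatment at 37 C.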

Experiment [9] is described as follows: qHTS assay to identify small molecule agonists of the estrogen related receptor (ERR) signaling pathway from Tox21 library (AID 1224849; calls by dose curve; also: nearly all actives have a fitted effect of over 15% in size). Conditions: ERR reporter cell line, ONE-Glo luciferase, 18 h; at 92.4 µM (top of the series) unless noted. The method, boiled down:
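Cells carrying the ERR reporter were plated and allowed to settle for 6 h, exposed to library compounds for 18 h at 37 C, then lysed with ONE-Glo and luminescence measured.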

Experiment [10] in a line: qHTS RealTime-Glo MT Cell Viability Assay in HEK293 cells - 32 hour (AID 1224868). The method, boiled down: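 Tox21 10K qHTS, HEK293, 600 cells/well, RealTime-Glo reagent co-dispensed with cells; 5 h preincubation, compound by pintool, 37 C, luminescence at 0–40 h.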

Values without a mark were called inactive. Results filed as inconclusive are left out. Active and inactive are the calls of the source. Unless noted, calls follow the shape of the dose curve; as a rule, active = well fitted curve in the direction sought with a large enough effect in the repeat runs; inconclusive = weak or mixed curves; inactive = no such curve, though single readings can be large; an effect the other way counts as inactive or inconclusive.
% is scaled to controls: 0 for no effect and ±100 for the full control effect.

`CC(C)(O)c1ccc(CNC(=O)c2cccnc2Oc2ccc(F)cc2)cc1`: the Potency entry in [1], in experiment [2], in experiment [3], in experiment [4], in experiment [6] and in experiment [7] was “inactive” in each case. The Potency result in experiment [8] is “inactive”. The Potency in experiment [5] is 30.6 µM (active).

Turning to `COc1ccc(C)cc1[N+](=O)[O-]`, the Potency result in experiment [1], in experiment [2], in experiment [3], in [4], in experiment [5] and in experiment [6] was “inactive” each time. In addition, the Potency entry in experiment [10], in experiment [7] and in [8] was “inactive” throughout. For the same compound, the activity change, positive = activation in experiment [9] is 4.3%.

`CN1C[C@H]2c3ccccc3Oc3ccc(Cl)cc3[C@@H]2C1`: the Potency result in experiment [1], in experiment [2], in experiment [3], in experiment [4], in [5] and in experiment [6] was “inactive” in each case. Moreover, the Potency entry in [10], in experiment [7] and in experiment [8] was “inactive” each time. The activity change, positive = activation in experiment [9] was -3.7% [at 42.5 µM].

As to `CCCCCC[C@@H](O)C/C=C\CCCCCCCC(=O)OC`, the Potency result in [1], in experiment [2], in [3], in [4], in experiment [5] and in experiment [6] was “inactive” throughout. Moreover, the Potency result in experiment [10], in [7] and in experiment [8] was “inactive” each time. Further, the activity change, positive = activation in experiment [9] is 3.83%.

As to `CN1Cc2cc(C(=O)N3CCC(C4CCNCC4)CC3)ccc2NC(CC(=O)O)C1=O` (stereo not drawn), the Potency result in [1], in [2], in experiment [3], in experiment [4], in experiment [5] and in [6] was “inactive” in each case. Also, the Potency result in experiment [10], in experiment [7] and in [8] was “inactive” in each case. For the same compound, the activity change, positive = activation in experiment [9] was 1.47% [at 42.5 µM].

On to `O=C(NCC1CN(c2ccc(N3CCOCC3=O)cc2)C(=O)O1)c1ccc(Cl)s1` (stereo not drawn), for which the Potency result in [1], in [2], in [3], in [4], in [6] and in experiment [10] was “inactive” each time. Also, the Potency entry in experiment [7] and in experiment [8] was “inactive” each time. The Potency in [5] was 23.7 µM (active). Further, the activity change, positive = activation in [9] was -38.4% [at 42.5 µM].

For the compound `OC[C@H]1O[C@@H](OCCc2ccc(O)cc2)[C@H](O)[C@@H](O)[C@@H]1O`, the Potency result in experiment [1], in [2], in experiment [3], in experiment [4], in [5] and in experiment [6] was “inactive” in each case. For the same compound, the Potency entry in experiment [10], in experiment [7] and in experiment [8] was “inactive” each time. The activity change, positive = activation in [9] was 4.76% [at 42.5 µM].

`CN1CCC(N(Cc2cccs2)c2ccccc2)CC1`: the Potency entry in experiment [1], in experiment [2], in [3], in [4], in [5] and in [6] was “inactive” each time. Besides, the Potency result in experiment [10] and in experiment [8] was “inactive” each time. Besides, the activity change, positive = activation in experiment [9] is 0.685% [at 42.5 µM].

`C[C@@H](c1ncncc1F)C(O)(Cn1cncn1)c1ccc(F)cc1F` (stereo partly drawn): the Potency entry in experiment [1], in experiment [2], in [3], in experiment [4], in experiment [5] and in experiment [6] was “inactive” each time. For the same compound, the Potency result in experiment [10], in [7] and in experiment [8] was “inactive” each time.

On to `C=C(C)C(=O)OCC`, for which the Potency result in [1], in experiment [2], in [3], in [4], in [5] and in experiment [6] was “inactive” in each case. For the same compound, the Potency entry in experiment [10] and in experiment [8] was “inactive” in each case. The activity change, positive = activation in experiment [9] was 5.74%.

For `CCc1cc(C2=C(C(=O)O)N(c3ccccc3C(F)(F)F)S(=O)(=O)c3ccccc32)cc2c1OCO2`, the Potency in experiment [1] is 21.6 µM (active); in [5], 24.1 µM (active). The Potency result in experiment [2], in experiment [3], in experiment [4], in experiment [6], in experiment [10] and in experiment [7] was “inactive” throughout. Moreover, the Potency entry in experiment [8] is “inactive”. Further, the activity change, positive = activation in experiment [9] is -39.9%.

With `C[Si](C)(CCCN)O[Si](C)(C)CCCN`, the Potency entry in experiment [1], in [2], in experiment [3], in experiment [4], in [5] and in [6] was “inactive” in each case. Also, the Potency entry in experiment [10], in [7] and in [8] was “inactive” each time. The activity change, positive = activation in [9] is -0.594%.

Consider `NC(=O)C(c1ccccc1)(c1ccccc1)[C@@H]1CCN(CCc2ccc3c(c2)CCO3)C1`, for which the Potency result in experiment [1], in experiment [2], in [3], in experiment [4], in [5] and in experiment [6] was “inactive” each time. In addition, in experiment [8], the Potency entry is “inactive”. In addition, in experiment [9], the activity change, positive = activation was -1.44% [at 42.5 µM]. Moreover, the Potency in experiment [7] is 21.3 µM (active).

Regarding `O=C(Nc1ccc(S(=O)(=O)N2CCOCC2)cc1)c1cc(Cl)ccc1NS(=O)(=O)c1ccc(Cl)s1`, the Potency result in experiment [1], in [2], in [3], in experiment [4], in experiment [5] and in [10] was “inactive” in each case. The Potency entry in experiment [8] is “inactive”. Moreover, the activity change, positive = activation in experiment [9] was -2.07% [at 42.5 µM]. In addition, the Potency in [7] is 19 µM (active).

`CCC(Cl)CCC(Cl)C(Cl)CC(Cl)C(Cl)C(Cl)CCl` (stereo not drawn): the Potency result in experiment [1], in experiment [2], in experiment [3], in experiment [4], in [5] and in [6] was “inactive” in each case. In addition, the Potency entry in experiment [10], in experiment [7] and in experiment [8] was “inactive” each time. In experiment [9], the activity change, positive = activation was 0.0481%.

For the compound `CC(COCCO)OCCO` (stereo not drawn), the Potency entry in experiment [1], in experiment [2], in [3], in experiment [4], in [5] and in [7] was “inactive” each time. Besides, the Potency result in experiment [8] is “inactive”. Moreover, the activity change, positive = activation in experiment [9] is 0.277%.

Turning to `CCC(C)O` (stereo not drawn), the Potency result in [1], in experiment [2], in experiment [3], in experiment [4], in [5] and in experiment [6] was “inactive” each time. The Potency entry in [10], in experiment [7] and in experiment [8] was “inactive” in each case.

Take `C=CCOC(=O)CCC1CCCCC1`: the Potency entry in [1], in experiment [2], in [3], in experiment [4], in experiment [5] and in [6] was “inactive” throughout. In addition, the Potency result in [10], in experiment [7] and in [8] was “inactive” throughout. Besides, in experiment [9], the activity change, positive = activation is -4.2%.

Turning to `Cc1ncc(CO)c(C=O)c1O`, the Potency entry in experiment [1], in experiment [2], in experiment [3], in experiment [4], in experiment [5] and in [6] was “inactive” throughout. Further, the Potency entry in [10], in [7] and in experiment [8] was “inactive” throughout. Further, in [9], the activity change, positive = activation is 2.22% [at 42.5 µM].

On to `OC(C#CCN1CCCC1)(c1ccccc1)c1ccccc1`, for which the Potency result in experiment [1], in experiment [2], in [3], in [4], in [5] and in experiment [6] was “inactive” throughout. The Potency result in [10], in [7] and in [8] was “inactive” each time. Besides, the activity change, positive = activation in experiment [9] is -10.1% [at 42.5 µM].

For the compound `O=[N+]([O-])c1ccc(NCCO)c(OCCO)c1`, the Potency result in experiment [1], in experiment [2], in experiment [3], in [4], in experiment [5] and in experiment [6] was “inactive” each time. In addition, the Potency result in experiment [7] and in experiment [8] was “inactive” in each case. Also, the activity change, positive = activation in [9] was -14.5%.

For `CCC(C)(C)CC`, the Potency entry in [1], in experiment [2], in experiment [3], in experiment [4], in experiment [5] and in experiment [6] was “inactive” throughout. Also, the Potency entry in experiment [10], in experiment [7] and in experiment [8] was “inactive” in each case. The activity change, positive = activation in experiment [9] was -6.86%.

For the compound `O=C(O)c1nc(Cl)c(Cl)c(Cl)c1Cl`, the Potency entry in [1], in [2], in experiment [3], in experiment [4], in experiment [5] and in [6] was “inactive” each time. The Potency entry in experiment [7] and in experiment [8] was “inactive” each time. The activity change, positive = activation in [9] was 0.56%.

(Values after PubChem BioAssay (Tox21).)
